# PubChem BioAssay (NCATS)
# Results filed as inconclusive are left out. Active and inactive are the calls of the source. Calls come from the whole dose curve; as a rule, active = well fitted inhibition curve with a large enough effect; inconclusive = small, poorly fitted or top-dose-only effect; inactive = flat fitted curve, though single readings scatter.
# Test system: HACAT
# Test: qHTS assay to identify novel small-molecules to repurpose for Merkel cell carcinoma treatment (AID 1296009); note: nearly all actives have a fitted effect of over 60% in size
# Conditions: MCC and control cell lines, CellTiter-Glo viability, 72 h; at 44.8 µM (top of the series) unless noted
# Source text: MCC is a rare and aggressive neuroendocrine skin cancer with limited treatment options. Approximately 80% of MCCs have the Merkel cell polyomavirus (MCPyV) DNA integrated into the host genome (virus-positive: VP-MCC) and viral oncogenes drive oncogenesis. The remaining MCCs are virus-negative (VN-MCC) and are caused by UV mutagenesis. To identify novel treatments for VP-MCC and/or VN-MCC we screened three VP-MCC cell lines (WAGA, MKL-1, MKL-2), three VN-MCC cell lines (MCC-13, MCC-26, UISO), and four immortalized, non-transformed control cell lines (HaCaT, HEK293T, CRL7250, NIH-3T3) against ~2,400 compounds in the NCGC Pharmaceutical Collection (NPC) and ~1,900 compounds in the Mechanism Interrogation PlatE (MiPE). Using cell viability as a readout (CellTiter-Glo assay) we found both overlapping and distinct drugs that can be repurposed for the treatment of VP-MCC and VN-MCC.
# A high-throughput screen was conducted in 1536-well white flat bottom plates (Corning) on a Kalypsys robotic system. Cell lines WAGA, MKL-1, MKL-2, MCC-13, MCC-26, UISO, HaCaT, HEK293T, CRL7250, and NIH-3T3 were screened against 2 small molecule annotated drug libraries NPC and MIPE in dose response (8 and 11 pt. respectively) measuring cell viability after 72 hours of incubation. […] A 1,536 pintool (Kalypsys) was used to transfer 23 nL of compound in DMSO to the 1,536-well assay plates. After 72 hr incubation at 37 degree celsius, 2.5 uL of CellTiter-Glo (Promega) was dispensed into each well using a BiorapTR. Plates were incubated at room temperature for 10 min, transferred to a ViewLux (PerkinElmer) and the luminescence was recorded using an exposure time of 2 seconds. Relative luminescence units (RLUs) were normalized to in-plate controls (no cells as a positive (cytotoxicity) control, DMSO as negative control) and the normalized data was processed using NCATS in-house software.
row,Compound,outcome
1,COc1ccc2c(c1)C[C@H](C(=O)Nc1ccc(-c3cn[nH]c3)cc1OCCN(C)C)CO2,inactive
2,COc1cc(O)ccc1OCCNCC(O)COc1cccc2[nH]c3ccccc3c12 (configuration not stated),inactive
3,CC(=O)c1c(OCCN2CCCCC2)c(OCCC(C)c2ccc(F)cc2)c2oc(C)nc2c1C (configuration not stated),inactive
4,C=C(C)C(=O)OC1[C@@H]2C(=C)C(=O)O[C@@H]2C[C@@H](C)[C@@H]2C=CC(=O)[C@@]12C (some centres not stated),inactive
5,CC1CCC2C(C)(C)C(O)CCC2(C)C12Cc1c(O)cc3c(c1O2)CN(C(CCCN=C(N)N)C(=O)O)C3=O (configuration not stated),inactive [at 17.4 µM]
6,COc1cc(O)c(C(=O)CCc2ccc(O)cc2)c(O[C@@H]2O[C@H](CO)[C@@H](O)[C@H](O)[C@H]2O)c1,inactive [at 17.4 µM]
7,N#CCC(C1CCCC1)n1cc(-c2ncnc3[nH]ccc23)cn1 (configuration not stated),inactive
8,CC1CCC2C(=CCC(O)C2(C)C)C1(C)Cc1c(O)cc(CO)c(C=O)c1O (configuration not stated),inactive
9,C/C=C(/COC(=O)/C(C)=C/C)C(=O)OC/C=C/c1ccc(OC)cc1,inactive
10,O=C(NCc1ccc(Oc2ccccc2)cc1)c1nc(-c2cc(Br)c(O)c(Br)c2)no1,inactive
11,CC/C(=C(\c1ccc(O)cc1)c1ccc(OCCNC)cc1)c1ccccc1,inactive
12,CNC(=O)c1cccc2cc(Oc3ccnc4cc(OCC5(N)CC5)c(OC)cc34)ccc12,inactive
13,CC(C)[C@@H](C)/C=C/[C@@H](C)[C@H]1CC[C@H]2C3=CC=C4C[C@@H](O)CC[C@]4(C)C3=CC[C@]12C,inactive
14,CCCCn1ccc(N2CCC(c3ccccc3)CC2)c(Cl)c1=O,inactive
15,C=C1/C(=C/C=C2\CCC[C@]3(C)[C@@H]([C@H](C)/C=C/C(=O)C4CC4)CC[C@@H]23)C[C@@H](O)C[C@@H]1O,inactive
16,C=C1CC[C@@H]2[C@](C)(CO)[C@H](O)CC[C@@]2(C)[C@@H]1C/C=C1/C(=O)OC[C@@H]1O,inactive
17,CCC(C)n1cc(C)c2c(C(=O)NCc3c(C)cc(C)[nH]c3=O)cc(-c3ccc(N4CCNCC4)nc3)cc21 (configuration not stated),inactive
18,O=C1c2c(O[C@@H]3O[C@H](CO)[C@@H](O)[C@H](O)[C@H]3O)cc(O)cc2OC1(O)Cc1ccc(O)cc1 (some centres not stated),inactive [at 17.4 µM]
19,Cc1ccc(C2(COC(=O)C(C)C)CO2)c(OC(=O)C(C)C)c1 (configuration not stated),inactive
20,CCC[C@@H](NC(=O)N1C(=O)C(CC)(CC)[C@@H]1Oc1ccc(C(=O)N2CCN(C)CC2)cc1)c1ccc2c(c1)OCO2,inactive
21,COc1cc(-c2cc(-c3ccc(N4CCNCC4)cc3)cnc2C)cc(OC)c1OC,inactive
22,C[C@@H](c1nc(-c2ccc(C#N)cc2)cs1)[C@](O)(Cn1cncn1)c1cc(F)ccc1F,inactive
